Measured values taken from PubChem BioAssay AID652257 (The Scripps Research Institute Molecular Screening Center, 2013).
The whole screen tested about 370,000 compounds, of which about 4,800 (1.3%) were called active.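 Rule for the calls: active = inhibition above about 21% made by adding two undisclosed values (limit read from the data); inactive = the rest.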 The list comes from a sample in which actives are over-represented; it also holds similar structures and randomly drawn compounds.

What follows are compounds tested against Protein arginine N-methyltransferase 1 (Homo sapiens) (UniProt Q99873) (assay: human PRMT1 activity-probe blockers – biochemical, fluorescence polarization, primary screen (AID 652257)). Conditions: recombinant PRMT1, activity-based probe fluorescence polarization; at 2.79 µM; stronger effect = higher value.
Sequence of Protein arginine N-methyltransferase 1 (Homo sapiens) (Q99873 whole entry, looked up): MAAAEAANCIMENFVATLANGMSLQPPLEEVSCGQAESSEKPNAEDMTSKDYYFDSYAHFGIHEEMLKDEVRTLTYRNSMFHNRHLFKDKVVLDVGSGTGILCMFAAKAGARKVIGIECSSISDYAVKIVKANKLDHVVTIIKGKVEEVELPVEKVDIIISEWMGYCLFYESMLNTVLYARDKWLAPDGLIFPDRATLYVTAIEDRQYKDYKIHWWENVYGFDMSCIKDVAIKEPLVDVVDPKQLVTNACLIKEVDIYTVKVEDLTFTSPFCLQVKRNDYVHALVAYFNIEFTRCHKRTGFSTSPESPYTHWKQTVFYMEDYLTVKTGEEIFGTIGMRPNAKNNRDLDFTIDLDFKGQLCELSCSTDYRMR

inhibition, active:
CCN(CC)CCCC(C)n1c2nc(=O)[nH]c(=O)c-2nc2cc(Cl)ccc21 (stereo unspecified) 161%
Oc1c(C=Nc2cccc3nsnc23)ccc2ccccc12 27.2%
Cc1ccccc1CN1C[C@@H]2C[C@@H](c3cn(C)nc3-c3ccccc3)N3CCC[C@@]23C1=O 67.8%
CCCn1c(C(O)c2cc(OC)ccc2OC)nc2ccccc21 (stereo unspecified) 23.1%
Oc1ccc2ccc3cccc[n+]3c2c1 187%
S=c1[nH]nc(-c2ccco2)n1/N=C/c1ccc(Br)s1 34.3%
Cc1ccc(NC(=O)Cn2sc3ccccc3c2=O)cc1 91.8%
S=c1[nH]nc(-c2ccccc2)n1/N=C/c1c[nH]c2ccccc12 25.5%
CN(CCOc1ccccc1)C(=O)c1cc(-c2ccco2)nc2ccccc12 29.2%
COc1ccccc1-n1c(-c2cc(-c3ccco3)[nH]n2)n[nH]c1=S 35.1%
O=C(O)c1ccc(NN=CC2=C(N3CCOCC3)/C(=C/c3ccccc3)CC2)cc1 23.8%

inhibition, inactive:
COc1c(C(=O)N2CCCC2)ccc2ccccc12 1.75%
CC(C)c1ccc(NC2CCCN(C(=O)c3ccncc3)C2)cc1 (stereo unspecified) 5.83%
Cc1ccc2c(NC(=O)C3CC3)cccc2n1 -1.46%
CCCCCCCCNS(=O)(=O)/C=C/c1cc(C)ccc1CNC(=O)OC(C)(C)C -0.82%
Nc1nc(CC(=O)CSc2ccc(Cl)cc2)nc(Nc2ccc(F)cc2)n1 -4.39%
COc1ccc(CCNCc2c(-c3ccccc3)n(C)c3ccccc23)cc1 2.67%
O=C(Nc1cc(S(=O)(=O)N2CCOCC2)ccc1OCC(F)(F)F)c1ccc(N2CCCC2=O)cc1 -0.65%
O=C(/C=C/c1cn(-c2ccccc2)nc1-c1ccc2c(c1)OCCO2)NCCCN1CCOCC1 3.18%
N#CCC(=O)NC(=O)NCC1CC1 1.85%
COC1=C[C@H](C(=O)NCCNC(C)=O)[C@H](C)[C@@H](c2ccccc2)CC1=O 0.29%
Cc1cccc(-c2nc3c(c(SCC(=O)N4CCOCC4)n2)CCCC3)c1 -2.28%
O=C(COc1ccccc1O)NC1CCCC1 3.06%
C[C@H]1[C@H](NC(=O)c2cccc(N(C)C)c2)CC[C@@]23CCCN2C(=O)CCC[C@@H]13 -0.17%
CC(=O)OC1CCC2C3CCC4=C(CC(F)C(=O)C4)C3CCC12C (stereo unspecified) -4.66%
O=C(NCCCc1ccccc1)[C@H](Cc1ccccc1)NC1(C(=O)NCCc2c[nH]c3ccccc23)CCC1 4.62%
CN=C(c1ccccc1)c1c(C)cccc1C -2.83%
CC(NCc1ccco1)C(=O)N1CCCCC1 (stereo unspecified) -2.09%
Cc1[nH]c2ccccc2c1C(=O)C(C)Sc1nnc(C2CC2)o1 (stereo unspecified) 2.13%
COC(=O)C1=C[C@@H](C(=O)OC)[C@@H]2C3=C(C(=O)[C@]2(C)NC(=O)c2ccccc2)[C@H](C)n2c(=O)n(C)c(=O)n2[C@@H]3C1 1.61%
C=C(C)C#CC(Cc1ccccc1)NCC1CC1 (stereo unspecified) 7.99%
CCC(c1ccc(NC(=O)OC(C)(C)C)cc1)c1cc(OC)cc(OC)c1 (stereo unspecified) 0.65%
C=CCN1C(=O)[C@@H](CC(=O)NCC2CCCCC2)[C@]2(C(=O)OC)CCCCC=C12 -0.92%
COC(=O)[C@]12C[C@H](CC(=O)NCC34CC5CC(CC(C5)C3)C4)C(=O)N(Cc3ccc(Cl)cc3Cl)C1=C[C@H](COCc1ccccc1)O[C@@H]2C 2.58%
CN(C)CC(=O)N[C@@H]1C[C@@H]2O[C@H](CO)CC[C@@H]2O[C@@H]1CCc1ccc(C#Cc2ccccc2)cc1 -0.26%
CCOCCCNC(=S)N1CCC(NC(=O)C2CCCCC2)CC1 4.18%
Oc1ccc(/C=C/c2c(F)cccc2F)c2cccnc12 -1.47%
O=C1CC[C@@]23CCCN2C(=O)CCC[C@H]3[C@H]1Cc1ccccc1 2.04%
COc1ccc([C@H]2N[C@]3(CCCN(CC4CCCCC4)C3=O)[C@H]3C(=O)N(C)C(=O)[C@@H]23)cc1 5.33%
Cc1noc(C)c1C(=O)OC(C)C(=O)Nc1ccc2c(c1)OCO2 (stereo unspecified) -4.06%
FC(F)(F)c1cccc(NC(=S)OC2CCC23CCC(c2ccccc2)CC3)c1 (stereo unspecified) -5.1%
COc1cc(C(=O)Nc2cc(C(F)(F)F)ccc2N2CCOCC2)ccc1O -2.71%
CC(=O)C1(C(=O)Nc2nccs2)CC(c2ccccc2C(F)(F)F)=NO1 (stereo unspecified) 5.04%
O=C(Cn1c(N2CCN(C/C=C/c3ccccc3)CC2)nc2ccccc21)c1ccccc1 0.25%
COc1ccc(CN2C(=O)C(CC(=O)NCCCCc3ccccc3)CC(C(=O)N3CCOCC3)=C2C)cc1 (stereo unspecified) -9.04%
CN(C(=O)c1cccc([N+](=O)[O-])c1)c1ccccc1C(=O)NCc1ccccc1 0.8%
CN(C(N)=NC(=O)/C=C/c1ccccc1)C(C#Cc1ccccc1)Cc1ccccc1 (stereo unspecified) -2.71%
Cc1ccsc1-c1cc(C(=O)O)c2c(ccc3ccccc32)n1 -0.02%
CCOC(=O)[C@]12CCCCC/C=C\1N(Cc1ccc(OC)cc1)C(=O)[C@H]2CC(=O)NCc1ccc(C)o1 11.7%
Cn1c(=O)c2cn(-c3cccc4ccccc34)cc2n(C)c1=O -1.91%
COc1ccc(-c2cc(-c3nnc(SCc4ccc([N+](=O)[O-])cc4)n3N)[nH]n2)cc1 -4.36%
O=C(Nc1nc2ccc(Cl)cc2s1)c1cc(-c2ccc(Cl)cc2)nc2ccccc12 9%
O=C(NCC(=O)N1CCN(c2ncc(C(F)(F)F)cc2Cl)CC1)c1ccc(Br)o1 -1.7%
COc1cc(NC(=S)NNC(=O)CC(C)C)c(OC)cc1Cl 5.88%
CC(=O)c1ccc(N2CCN(CC(=O)Nc3ccccc3N3CCOCC3)CC2)cc1 -1.3%
O=C(CN1CCC(NC(=O)NCc2ccccc2)CC1)Nc1ccc2c(c1)OCCO2 2.96%
